Gal4-VP16 FLuc: Gal4-VP16 reporter inhibition counter-screen; Drosophila S2 Gal4-VP16 UAS-luciferase, luminescence, 20 h; Potency, µM (series often up to 53.6 µM), hits mostly inhibitors; 3.5% of 310,000 active; AID 2546;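 also: Gal4-VP16 expression switched on by copper sulfate through the metallothionein promoter; nearly all actives have a fitted effect of over 50% in size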
Sfp inh: blocks B. subtilis Sfp PPTase activity; 3.5% of 310,000 active; Potency, µM, actives largely listed as inhibitors; Biochemical Sfp PPTase activity, qHTS; Q9F4F7; AID 1490;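 also: the enzyme is Sfp with the accession as filed and its product quenches rhodamine fluorescence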
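After 15 min at room temperature with compound, 15 nM Sfp received 5 uM rhodamine-CoA plus 12.5 uM BHQ-2-ybbR (50 mM Hepes pH 7.6, 10 mM MgCl2). Rate came from the fluorescence difference over 30 min, ex 525/em 598 nm.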
RORg inh: inhibitors of mouse ROR gamma transcriptional activity | Drosophila S2 Gal4-RORgamma UAS-luciferase reporter, 20 h | 5.4% of 310,000 active | Potency, µM (titrated, usually from 53.6 µM), actives largely listed as inhibitors | P51450; also: nearly all actives have a fitted effect of over 60% in size
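Compounds are pin-transferred onto Drosophila Schneider cells expressing a copper-inducible Gal4–ROR gamma transactivation domain fusion. After 1 hr, copper sulfate is added to 700 uM final; luciferase is read 20 hr later.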
PLK1 PBD block: PLK1 (human) polo-box domain binding inhibition | Potency, µM, actives largely listed as inhibitors | AID 720504 | P53350 | Plk1 PBD binding of FITC phosphopeptide, fluorescence polarization | 2.8% of 360,000 active; also: series mostly up to about 57 µM; nearly all actives have a fitted effect of over 65% in size
ALDH1A1 block: inhibitors of human aldehyde dehydrogenase 1A1; P00352; Purified ALDH1A1, NADH fluorescence, propionaldehyde substrate; Potency, µM (doses to about 75.3 µM), actives largely listed as inhibitors; 7.3% of 220,000 active; AID 1030; active = well fitted inhibition curve with a large enough effect, not every such curve was filed as active; inconclusive = small, poorly fitted or top-dose-only effect, or another doubt; inactive = no such curve, though single readings can be large or run the other way
Target sequence (P00352 whole entry, looked up): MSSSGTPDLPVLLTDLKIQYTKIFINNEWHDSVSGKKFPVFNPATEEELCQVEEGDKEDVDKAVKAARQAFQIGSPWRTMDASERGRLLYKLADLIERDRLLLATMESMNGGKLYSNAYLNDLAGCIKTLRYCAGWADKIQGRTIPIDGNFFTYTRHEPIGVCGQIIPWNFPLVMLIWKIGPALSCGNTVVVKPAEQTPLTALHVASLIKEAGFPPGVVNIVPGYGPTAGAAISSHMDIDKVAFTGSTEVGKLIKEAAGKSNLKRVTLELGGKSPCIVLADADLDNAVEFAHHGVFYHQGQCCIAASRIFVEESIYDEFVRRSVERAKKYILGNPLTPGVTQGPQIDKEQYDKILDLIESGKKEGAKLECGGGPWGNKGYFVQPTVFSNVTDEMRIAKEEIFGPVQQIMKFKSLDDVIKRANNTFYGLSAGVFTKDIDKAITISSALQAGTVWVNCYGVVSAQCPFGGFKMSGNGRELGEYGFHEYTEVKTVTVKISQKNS
A number is an active result; 0 = inactive; ? = inconclusive; - = not tested or not shown; [ ] = another dose, or the depositor's remark. Only some compounds are listed: those with a hit (about 12% of all), similar ones and a draw of the others. Unless noted, calls follow the shape of the dose curve; as a rule, active = well fitted curve in the direction sought with a large enough effect; inconclusive = small, poorly fitted or top-dose-only effect, or another doubt; inactive = no such curve, though single readings can be large; an effect the other way counts as inactive or inconclusive.

SMILES | Gal4-VP16 FLuc | Sfp inh | RORg inh | PLK1 PBD block | ALDH1A1 block
Cc1cc(-c2n[nH]c(=S)n2Cc2ccccc2)cs1 | ? | 0 | 5.6µM | 0 | ?
O=C(Nc1nc(OCC(F)(F)F)cnc1/C=C\c1ccccc1)c1ccccc1 | - | - | - | 0 | -
CN(C)c1ccc(C2NCCS2)cc1 (stereo unspecified) | 0 | 0 | 0 | 0 | 1µM
Cc1noc(C)c1NC(=O)N(C)C[C@@H]1Oc2ncc(Br)cc2C(=O)N([C@@H](C)CO)C[C@H]1C | - | - | - | 0 | -
CCNC(=O)[C@H](C)/C=C/C(NC(=O)OCc1ccccc1)c1ccc(C(=O)OC)cc1 (stereo partly specified) | 0 | 0 | 0 | - | 0
O=C1C(C2=C(O)c3ccccc3C2=O)=Nc2ccccc21 | ? | 56.2µM | 0 | ? | 1.26µM
CC1(C)CC(=O)C(C=Nc2cccc(/N=C/C3=C(O)CC(C)(C)CC3=O)n2)=C(O)C1 | 0 | 0 | 0 | - | 3.5µM
CCc1ccccc1NC(=O)CCCSc1nc2ccccc2s1 | ? | 0 | ? | 0 | 0
COC(=O)[C@@]1(C)C=C[C@@H](Cc2ccccc2)N1C | 0 | 0 | 0 | - | ?
CCOC(=O)C1(C)CCN1C(=O)c1ccc(SC(F)(F)F)cc1 (stereo unspecified) | - | - | - | 0 | -
CC(C)Cn1c(O)c(N=NC(=O)c2cccc(S(=O)(=O)N3CCCCC3)c2)c2ccccc21 | 0 | 0 | 0 | 0 | 3.5µM
O=S1(=O)CC(N2CC=CC2)CN1Cc1cn(Cc2ccc(Cl)cc2)nn1 (stereo unspecified) | - | - | - | 0 | -
CCC/C=C/c1ccc(CN2C(CC(C)C)C(=O)N(Cc3cn(Cc4ccco4)nn3)CCS2(=O)=O)cc1 (stereo unspecified) | - | - | - | 0 | -
Cc1cccc(CS(=O)(=O)c2ncc(Cl)c(C(=O)NCc3ccccc3)n2)c1 | 3.16µM | ? | 5.62µM | ? | -
COC(=O)c1c(NS(=O)(=O)c2cccs2)sc2c1CCCC2 | 0 | 0 | 0 | 0 | ?
Cc1c(Cl)ccc2c1NC(=O)[C@]21[C@@H]2C(=O)N(Cc3ccccc3)C(=O)[C@@H]2[C@@H]2CCCN21 | 0 | 0 | 0 | 0 | 2.8µM
COc1ccccc1-c1cc(C(F)(F)F)nc(S(=O)(=O)CCCC(=O)N2CCCCC2C)n1 (stereo unspecified) | 16µM | 0 | 11µM | ? | ?
CCOC(=O)Cc1csc(NC(=O)c2ccc(S(=O)(=O)N3CCCC3)cc2)n1 | 0 | 0 | ? | 0 | 11µM
CO[C@H]1C[C@@H]2CC[C@@H](C)[C@@](O)(O2)C(=O)C(=O)N2CCCC[C@H]2C(=O)O[C@H]([C@H](C)C[C@@H]2CC[C@@H](O)[C@H](OC)C2)CC(=O)[C@H](C)C=C(C)[C@@H](O)[C@@H](OC)C(=O)[C@H](C)C[C@H](C)C=CC=CC=C1C | ? | 79.4µM | 0 | - | -
Cc1conc1NC(c1cccs1)c1ccc2cccnc2c1O (stereo unspecified) | 5.6µM | 50µM | 2.5µM | - | ?
CC(=O)Nc1ccc(-n2cc(-c3ccccc3)[nH]c2=S)cc1 | 0 | 40µM | ? | 0 | 0
CC(C)(C)C(=O)NC(=S)NCc1ccccc1 | ? | 0 | 7.08µM | 0 | 0
COc1cccc(/C=N/NC(=O)c2nnn(-c3nonc3N)c2CN(C)C2CCCCC2)c1 | - | - | - | 0 | -
COc1ccc(C(=O)N(Cc2ccco2)C(C(=O)NC2CCCC2)c2ccc(O)cc2)cc1OC (stereo unspecified) | 0 | 0 | 0 | 0 | 22µM
CC(=O)c1ccc(N2CCN(Cc3nc4ccccc4[nH]3)CC2)cc1 | 0 | 0 | 0 | 0 | -
SMILES | Gal4-VP16 FLuc | Sfp inh | RORg inh | PLK1 PBD block | ALDH1A1 block
CCn1c(SCc2nc(-c3ccccc3)no2)nnc1-c1cccs1 | 0 | 0 | 0 | 0 | 0
O=C(CNc1ccccc1)N/N=C/c1ccc2c(c1)OCO2 | 0 | 0 | 0 | 24µM | 0
COc1ccc(-n2c(C)cc(C(=O)CN3C(=O)c4ccccc4C3=O)c2C)cc1 | 0 | 0 | ? | 0 | ?
C/C(CC(=O)Nc1ccc(C)c(Cl)c1)=N\NC(=O)c1ccncc1 | 0 | 0 | ? | 0 | ?
C/C1=C2/[N-]C(C(CC(N)=O)[C@@]2(C)CCC(=O)NCC(C)OP(=O)([O-])O[C@H]2[C@@H](O)[C@@H](n3cnc4cc(C)c(C)cc43)O[C@@H]2CO)[C@]2(C)N=C(/C(C)=C3N=C(/C=C4N=C1C(CCC(N)=O)C\4(C)C)[C@@H](CCC(N)=O)[C@]\3(C)CC(N)=O)[C@@H](CCC(N)=O)[C@]2(C)CC(N)=O.CC(=O)O.[Co] (stereo partly specified) | ? | 0 | ? | - | -
COc1ccc(S(=O)(=O)N2CCN(CC(=O)NC(C)c3cccs3)CC2)cc1 (stereo unspecified) | - | - | - | 0 | -
Cc1cccc(N2C(=O)/C(=C/c3cccnc3)SC2=S)c1 | ? | 0 | ? | 0 | -
CCc1ccccc1Oc1nc(NCCOC)nc2cc(-c3ccccc3)sc12 | - | - | - | 0 | -
Cc1cccc(/C(N)=N/OC(=O)c2ccc(Br)o2)c1 | ? | 0 | 13µM | 0 | 0
O=C(Nc1ccc(Cl)c(C(=O)N2CCOCC2)c1)c1ccccc1 | 0 | 0 | 0 | 0 | -
CCOc1ccc(-c2nnc(NC(=O)c3ccc(OCC(C)C)c(OC)c3)o2)cc1 | 0.0251µM | 0 | 0.0282µM | 0 | 0
N#Cc1ccccc1C[C@H](N)C(=O)NC[C@H]1O[C@@H](n2cnc3c(N)ncnc32)[C@H](O)[C@@H]1O | - | - | - | 0 | -
O=c1cc(-c2cccs2)oc2ccc(Cl)cc12 | 0 | 0 | 0 | 0 | ?
O=[N+]([O-])c1c(NCCO)cc(N2CCCCCC2)c2nonc12 | 0 | 0 | ? | 0 | -
CNC(=S)N/N=C/c1ccc(N(C)C)cc1 | 7.1µM | 0 | 1.6µM | 0 | -
Cc1cc(C)n(-c2nc(SCC(=O)O)c3c4c(sc3n2)COC(C)(C)C4)n1 | ? | 0 | 7.08µM | 0 | -
CCOc1ccc(N2C(=O)CC(Sc3nc(C)cc(C)c3C#N)C2=O)cc1 (stereo unspecified) | 0 | 0 | 0 | 0 | 14µM
CCCCCCc1cc2cc(S(=O)(=O)c3ccc(Cl)cc3)c(=O)oc2cc1O | 20µM | 0 | ? | 0 | 0
N#CCCn1cc(C(=O)Nc2ccc([N+](=O)[O-])cc2)c(-c2cccs2)n1 | 0 | 0 | 0 | 0 | 22µM
Cc1ccc(/C=C2/NC(=O)[C@H](C)NC2=O)cc1 | 0 | 0 | 0 | 0 | -
Cn1nc(-c2ccc(N3CCN(CCO)CC3)c([N+](=O)[O-])c2)c2ccccc2c1=O | 0 | 0 | ? | 0 | 4.5µM
O=C(NCCCN1CCOCC1)c1sc2cc(Cl)ccc2c1Cl | 0 | 0 | 0 | 0 | 0
CC(c1ccccc1)C1CC(=O)N(CC(=O)O)C1=O (stereo unspecified) | 0 | 0 | 0 | 0 | 0
Cc1cccc(C(=O)Nc2ccc(NC(=O)CN3CCOCC3)cc2)c1 | 0 | 0 | 0 | 0 | -
Cc1cccc(NC(=S)NCCC(c2ccccc2)c2ccccc2)c1 | 7.1µM | 0 | 4µM | ? | 0
SMILES | Gal4-VP16 FLuc | Sfp inh | RORg inh | PLK1 PBD block | ALDH1A1 block
Cc1cc2cc(CNC(=O)CCC(=O)O)ccc2[nH]1 | 0 | 0 | 0 | 0 | 28µM
COC(=O)c1ccccc1S(=O)(=O)N1CCc2nc(COc3ccccc3)c3c(c2C1)CO[C@@H](C)C3 | - | 0 | - | - | 0[13.5 µM]
CCOc1cc(CN2CCN(c3ccc(C(C)=O)cc3)CC2)ccc1OC | 0 | 79.4µM | 0 | 0 | 17.8µM
O=C(N/N=C/c1ccco1)c1cccc(N2Cc3ccccc3C2)c1 | 0 | 0 | 0 | 26.7µM | 20µM
S=C(NCCc1ccccn1)Nc1cccc(Cl)c1 | 7.9µM | 0 | 5µM | 0 | 0
O=C(NC(=S)Nc1cc(S(=O)(=O)N2CCOCC2)ccc1O)c1ccco1 | 0 | 44.7µM | ? | 11.9µM | 25.1µM
C[C@@H]1CN([C@H](C)CO)S(=O)(=O)c2ccc(Br)cc2O[C@@H]1CN(C)C(=O)NC1CCCC1 | - | - | - | 0 | -
O=c1cc(O)c2sc(Nc3ccc(F)c(Cl)c3)nc2[nH]1 | 0 | 0 | 0 | 0 | 7.9µM
COC(=O)[C@]12CCCCC=C1N(Cc1ccc3c(c1)OCO3)C(=O)[C@H](CC(=O)NCc1cccc3ccccc13)C2 | - | - | - | 0 | -
CCNc1ncc2nc(-c3cc(F)cc(F)c3)c(=O)n(CCOC)c2n1 | 0 | 0 | 0 | - | ?
Cc1nnc(SCC(=O)Nc2sccc2C(N)=O)n1Cc1ccccc1 | 0 | 0 | 4.5µM | 0 | 0
C=CCN1c2ccccc2C(=O)CS1(=O)=O | - | - | - | 0 | -

Screens deposited in PubChem BioAssay by National Center for Advancing Translational Sciences (NCATS).
